# Assay outcomes from PubChem BioAssay.
# HP1b chromo inh = blocks HP1-beta chromodomain binding to methylated histone tails | P83916 | AlphaScreen HP1-beta / biotin-H3K9me3 peptide binding | Potency, µM (doses to about 114 µM), most hits filed as inhibitors | 0.56% of 390,000 active | AID 540317; also: nearly all actives have a fitted effect of over 70% in size
#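 Compound inhibition of the preformed complex between 50 nM HP1-beta and 50 nM biotinylated H3K9me3 peptide was read by AlphaScreen. Buffer was PBS pH 7.4 with 0.01% Tween-20. Incubations ran 30 min at room temperature, with 10 ug/mL donor/acceptor beads.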
# BAZ2B block = blocks human BAZ2B; AlphaScreen BAZ2B-H3K14Ac peptide displacement; Potency, µM (highest dose often 114 µM), actives largely listed as inhibitors; AID 504333; Q9UIF8; 4.4% of 360,000 active; also: nearly all actives have a fitted effect of over 60% in size
# Target sequence (Q9UIF8 whole entry, looked up): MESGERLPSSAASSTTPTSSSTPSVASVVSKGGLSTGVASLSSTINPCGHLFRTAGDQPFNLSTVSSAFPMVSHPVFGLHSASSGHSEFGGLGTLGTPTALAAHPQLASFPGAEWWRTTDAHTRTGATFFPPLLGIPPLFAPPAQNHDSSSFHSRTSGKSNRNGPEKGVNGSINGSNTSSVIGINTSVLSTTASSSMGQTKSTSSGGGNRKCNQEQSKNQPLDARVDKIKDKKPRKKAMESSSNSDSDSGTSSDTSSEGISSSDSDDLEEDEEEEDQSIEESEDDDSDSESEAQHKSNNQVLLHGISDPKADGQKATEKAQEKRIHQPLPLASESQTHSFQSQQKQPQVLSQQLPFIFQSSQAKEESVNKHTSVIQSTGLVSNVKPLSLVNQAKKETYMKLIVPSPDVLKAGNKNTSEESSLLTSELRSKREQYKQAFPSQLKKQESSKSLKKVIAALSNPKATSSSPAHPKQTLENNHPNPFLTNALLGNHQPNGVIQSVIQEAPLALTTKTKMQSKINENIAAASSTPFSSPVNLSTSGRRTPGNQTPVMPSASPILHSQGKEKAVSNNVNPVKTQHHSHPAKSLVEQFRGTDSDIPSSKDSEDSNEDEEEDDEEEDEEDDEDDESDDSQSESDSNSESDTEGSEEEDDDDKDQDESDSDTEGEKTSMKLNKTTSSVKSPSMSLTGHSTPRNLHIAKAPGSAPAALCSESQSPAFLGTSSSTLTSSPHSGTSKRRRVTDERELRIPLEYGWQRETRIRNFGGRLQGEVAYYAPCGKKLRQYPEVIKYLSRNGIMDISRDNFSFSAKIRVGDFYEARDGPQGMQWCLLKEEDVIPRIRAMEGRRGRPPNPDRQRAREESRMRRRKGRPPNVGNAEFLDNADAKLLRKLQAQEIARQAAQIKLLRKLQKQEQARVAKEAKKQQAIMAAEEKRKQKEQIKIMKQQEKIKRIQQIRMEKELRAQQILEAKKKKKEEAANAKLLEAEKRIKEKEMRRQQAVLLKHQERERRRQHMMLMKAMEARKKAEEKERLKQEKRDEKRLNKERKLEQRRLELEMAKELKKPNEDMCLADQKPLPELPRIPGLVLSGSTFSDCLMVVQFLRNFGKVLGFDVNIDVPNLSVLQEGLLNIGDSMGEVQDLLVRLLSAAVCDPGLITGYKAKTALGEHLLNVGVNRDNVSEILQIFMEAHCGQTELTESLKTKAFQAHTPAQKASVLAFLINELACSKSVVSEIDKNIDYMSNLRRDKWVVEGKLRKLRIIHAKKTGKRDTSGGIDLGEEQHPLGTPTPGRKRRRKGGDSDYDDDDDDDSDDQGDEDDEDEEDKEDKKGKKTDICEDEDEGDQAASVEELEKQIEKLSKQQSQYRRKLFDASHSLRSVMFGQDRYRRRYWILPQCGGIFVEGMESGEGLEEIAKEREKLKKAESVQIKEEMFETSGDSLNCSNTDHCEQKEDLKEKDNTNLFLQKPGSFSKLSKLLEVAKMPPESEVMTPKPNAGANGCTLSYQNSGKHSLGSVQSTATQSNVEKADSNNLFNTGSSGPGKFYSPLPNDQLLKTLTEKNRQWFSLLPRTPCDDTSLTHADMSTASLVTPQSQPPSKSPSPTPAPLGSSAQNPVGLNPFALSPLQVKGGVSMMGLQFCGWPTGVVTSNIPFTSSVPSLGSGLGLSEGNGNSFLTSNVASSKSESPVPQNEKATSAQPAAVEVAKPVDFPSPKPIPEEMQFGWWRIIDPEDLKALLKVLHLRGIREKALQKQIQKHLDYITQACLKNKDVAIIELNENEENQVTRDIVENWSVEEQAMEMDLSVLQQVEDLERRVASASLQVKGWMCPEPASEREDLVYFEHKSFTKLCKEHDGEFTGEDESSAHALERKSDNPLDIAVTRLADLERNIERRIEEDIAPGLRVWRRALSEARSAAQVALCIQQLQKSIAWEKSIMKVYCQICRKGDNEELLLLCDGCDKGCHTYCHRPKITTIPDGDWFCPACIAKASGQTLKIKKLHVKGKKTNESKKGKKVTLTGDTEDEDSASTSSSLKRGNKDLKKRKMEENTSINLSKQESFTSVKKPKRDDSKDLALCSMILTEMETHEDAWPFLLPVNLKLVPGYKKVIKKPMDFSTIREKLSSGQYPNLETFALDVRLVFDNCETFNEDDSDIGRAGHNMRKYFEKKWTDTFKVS
#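 Complex of BAZ2B and biotin-H3K14Ac (50 nM apiece) forms over 30 min at RT, then faces library compounds up to 110 uM for another 30 min; AlphaScreen beads added, 20 min dark incubation, luminescence read.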
# G9a inh = G9a (human) methyltransferase inhibition. G9a H3K9 monomethylation, AlphaScreen, 2 h. Potency, µM (series often up to 102 µM), hits mostly inhibitors. 8.8% of 350,000 active. AID 504332; also: nearly all actives have a fitted effect of over 75% in size
#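 Signal arises when biotinylated H3K9 peptide, once monomethylated, bridges streptavidin donor and antibody-captured acceptor beads. Enzyme at 20 nM was preincubated 15 min with test compounds; peptide 500 nM and SAM 20 uM then reacted for 2 h.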
# PI5P4Ka inh = PI5P4K alpha (human) kinase inhibition | P48426 | PI5P4Kalpha enzyme, ADP-Glo luminescence, 60 min; stronger effect = lower value | max response, % | 1.2% of 330,000 active | AID 652105; active = max response of -50% or lower; inconclusive = between -30% and -50%; inactive = -30% or higher; also: value at the top dose of about 77 µM
#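 Luminescence from ADP-Glo served as readout of PI5P4Kalpha activity in a qHTS format. Reaction: enzyme, substrate, compound, ATP at 5 microM final, 60 min at RT.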
# JMJD2A Tudor inh = blocks the human JMJD2A Tudor domain | O75164 | Potency, µM (top dose mostly 114 µM), most hits filed as inhibitors | 4.4% of 390,000 active | AID 504339 | AlphaScreen JMJD2A-Tudor / H3K4me3 peptide binding; also: nearly all actives have a fitted effect of over 50% in size
# L3MBTL1 block = L3MBTL1 (human) inhibition | AlphaScreen L3MBTL1–H3K9me1 peptide binding | AID 485360 | Q9Y468 | 0.66% of 230,000 active | Potency, µM (titrated, usually from 57.1 µM), most hits filed as inhibitors; also: nearly all actives have a fitted effect of over 60% in size
#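 AlphaScreen assay: L3MBTL1 (50 nM final) was preincubated 30 min at room temperature with biotinylated H3(1-15)K9me1 peptide (75 nM final), then 30 min with library compounds; streptavidin donor and nickel chelate acceptor beads (10 ug/mL final) added, 30 min dark.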
# A number is an active result; . = inactive; ? = inconclusive; / = no result given; [ ] = remark or other dose. This is a sample that favours compounds with a hit; in the whole collection about 11% have one here. Unless noted, calls follow the shape of the dose curve; as a rule, active = well fitted inhibition curve with a large enough effect; inconclusive = small, poorly fitted or top-dose-only effect; inactive = no such curve, though single readings can be large or run the other way.
SMILES,HP1b chromo inh,BAZ2B block,G9a inh,PI5P4Ka inh,JMJD2A Tudor inh,L3MBTL1 block
O=C(CSc1ccccn1)N/N=C/c1ccccc1[N+](=O)[O-],.,.,.,.,.,.
COc1ccc2c(c1)-c1nc(NC(=O)c3ccco3)sc1CC2,.,.,25µM,.,.,.
COCC(C)n1c(C)cc(C(=O)CSc2nc3ccccc3c(=O)[nH]2)c1C (centres undefined),.,.,.,/,.,.
O=C(CSc1ccccn1)N/N=C/c1cc([N+](=O)[O-])ccc1O,.,45µM,.[12.7 µM],.,?,/
CCOC(=O)c1c(CC(C)C)csc1N,.,?,39.8µM,.,.,.
CCN(CCNC(=O)C1CCN(S(=O)(=O)c2cccc3nsnc23)CC1)c1ccccc1,.,?,50µM,.,?,.
CCCNC(=S)NNC(=O)c1cc(-c2cccnc2)nc2ccccc12,.,.,.[0.501 µM],.,.,/
O=C(c1ccc(-c2ccccc2)cc1)c1ccc([N+](=O)[O-])cc1,/,.,56µM,/,/,.
CC(=O)Oc1ccc(/C=C2/C(=O)N(c3ccccc3)N=C2C)cc1,.,?,?,.,?,/
O=C(N/N=C/C=C\c1ccco1)c1cccnc1,.,.,28µM,.,.,.
CCOc1ccc(C2=Nn3c(nnc3-c3ccccn3)SC2)cc1,.,20µM,?,.,35.5µM,?
O=C(Nc1nnc(Cc2ccccc2)s1)C1CCN(C(=O)c2ccco2)CC1,?,.,10µM,.,.,/
COc1ccc(CNC(=O)c2cnc3sc(N4CCC(C)CC4)nn3c2=O)c(OC)c1,.,.,.,/,.,/
Cc1ccc(-n2ncc(C(=O)NCCc3ccccc3)c2C2CCN(C(=O)OC(C)(C)C)CC2)c(C)c1,.,.,.,/,.,/
COc1ccc(CCn2c(-c3ccncc3)n[nH]c2=S)cc1OC,.,.,?,.,?,.[11.4 µM]
OC(CN1CCCCC1)Cn1c2ccccc2c2cc(Br)ccc21 (centres undefined),.,.,.,.,.,/
O=C(O)c1ccc(Cn2cnc3cccnc32)cc1,.,.,39.8µM,.,.,/
O=C(COc1ccccc1Cl)Nc1ccc(OCc2cc(=O)n3ccsc3n2)cc1,.,.,.,/,.,/
NS(=O)(=O)c1ccc(CCNC(=O)C2CCCN2S(=O)(=O)c2cccc3nsnc23)cc1 (centres undefined),.,.,79µM,.,.,/
C=CCn1c(Cc2cccs2)nnc1SCC(=O)Nc1ccc(OC)c(OC)c1,.,.,.[12.7 µM],/,.,.
COc1cccc(CNC(=O)CCC2CCCN(C(=O)c3cccnc3SC)C2)c1 (centres undefined),.,.,.,.,39.8µM,/
Cc1cc(C)cc(-n2ccnc2SCC(=O)Nc2nc3ccc(C)cc3s2)c1,.,.,.,/,.,/
CN(Cc1ccccc1)C1CC(=O)N(c2ccc(C(=O)O)cc2)C1=O (centres undefined),.,.,3.5µM,/,.,.
CC(=O)c1ccc2c3c(cccc13)CC2,.,.,.,.,.,.
CCNC(=O)C1CCN(S(=O)(=O)c2ccc(F)cc2)CC1,.,.,.,.,25.1µM,.
SMILES,HP1b chromo inh,BAZ2B block,G9a inh,PI5P4Ka inh,JMJD2A Tudor inh,L3MBTL1 block
CC(=O)OCC1=C(C(=O)O)N2C(=O)C(NC(=O)c3ccc(COc4c(C)cccc4Cl)o3)C2SC1 (centres undefined),.,?,45µM,.,?,/
COC(=O)c1c(SC)nc2ccccc2c1OCc1ccc(C)cc1C,.,.,.,/,.,/
Cc1nnc2c(N3CCN(c4ccccc4F)CC3)nc3ccc(C(=O)c4ccccc4)cc3n12,.,.,.,/,.,/
Cn1cc(Cl)c(C(=O)Nc2nccs2)n1,.,.,.,.,.,/
Cc1ccccc1CSc1nc2cccnc2n1Cc1ccc(C(=O)NCCc2cccs2)cc1,.,.,?,/,.,/
Cc1ccc(C)c(CNC(=O)c2sc3ncnc(N(C)C4CCCCC4)c3c2C)c1,.,.,.,/,.,/
CN(C)c1ccc(/C=N/NC(=O)C2COc3ccccc3O2)o1 (centres undefined),.,.,?,.,.,.
COc1ccccc1NC(=O)C1=C(C)Nc2nc(SCc3cccc(F)c3)nn2C1c1ccc(C(=O)O)cc1 (centres undefined),.,50µM,.[12.7 µM],/,.,.
O=C(CCCc1ccccc1)NCc1cn2ccsc2n1,.,.,?,.,.,.
CCOc1ccc(C(=O)N/N=C/c2cc(Cl)ccc2[N+](=O)[O-])cc1,.,56µM,.,.,?,.
O=C(O)C1CCC(=O)N1C(=O)OCc1ccccc1 (centres undefined),.,.,71µM,.,.,.
COc1ccc(N2CCN(C(=O)C(CC(C)C)NS(=O)(=O)c3ccc4nc(C)sc4c3)CC2)cc1 (centres undefined),.,?,?,/,.,/
Cc1ccc2nc(N3CCN(c4ccccc4F)CC3)c3nnnn3c2c1,.,.,.,/,.,/
OC1(CC#CCN2CCCCC2)c2ccccc2-c2ccccc21,.,.,.,.,.,?
CCOc1cccc(=O)c2c(C)n(CC(=O)c3ccccc3)c(C)c12,79µM,.,?,?,.,?
COc1ccc(-c2noc(CNC(=O)c3cc(OC)c(OC)c(OC)c3)n2)cc1,.,.,.,/,.,/
Cc1csc2nc(CN3CCN(CC(=O)N(C)C)CC3)cc(=O)n12,.,.,45µM,.,.,/
O=C(Nc1nnc(-c2ccco2)o1)c1ccc(N2C(=O)CCC2=O)cc1,.,18µM,.,.,28µM,/
CCOc1cc(C#N)c(-n2nnc3c(sc4nc(C)cc(C)c43)c2=O)cc1OCC,.,.,16µM,/,.,/
COc1ccc(Cc2nnc(NN)[nH]c2=O)cc1OC,.,4µM,.,.,2.5µM,/
CCOC(=O)c1nn(-c2ccccc2)c(=O)c2c(N)scc12,.,/,1.6µM,-61,.[11.4 µM],.
Cc1cccc(C(=O)N2c3ncnn3C3(CCCCC3)[C@@H]3CCCC[C@@H]32)c1,.,.,.,/,.,/
Cc1ccc(C)c(NC(=S)NCc2ccc3[nH]c4c(c3c2)CCCC4)c1,?,31.6µM,39.8µM,.,50.1µM,.
CCN1CCN(c2nc3c(C)cccn3c(=O)c2/C=C(\C#N)S(=O)(=O)c2ccc(Cl)cc2)CC1,?,?,32µM,.,?,.
COc1ccc(NCc2ccccc2[N+](=O)[O-])cc1OC,?,50.1µM,11.2µM,.,50.1µM,?
